PubChem BioAssay

Test: compound effects on hepatocellular carcinoma cell viability – HepG2, calcein-AM fluorescence, 48 h, basal, profiling panel (AID 1164)
Details: higher = more signal
Further: test concentration not given here.

Structure (SMILES) | z-score
CN(C)C(=O)[C@]1(CCC(=O)OC(C)(C)C)N=C(c2ccc(OCCCO)cc2)O[C@@H]1c1ccccc1N=[N+]=[N-] | 0.333
[N-]=[N+]=NCc1ccccc1C[C@]1(C(=O)NCCN2CCOCC2)N=C(c2ccc(OCCCO)cc2)O[C@H]1c1ccccc1N=[N+]=[N-] | -1.61
O=C1O[C@H](c2ccccc2)[C@H](c2ccccc2)N2[C@H]1[C@@H](C(=O)Nc1nc3ccccc3s1)[C@]1(C(=O)Nc3ccccc31)[C@H]2c1ccc(O)cc1 | -1.99

Test: compound effects on multiple myeloma cell viability – MM1S, calcein-AM fluorescence, 48 h, basal, profiling panel (AID 1165);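 further: viability of MM1S multiple myeloma cells under basal unstimulated conditions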
Details: higher = more signal

Structure (SMILES) | z-score
CN1CCC(CCCO)=CC1c1ccc(CN2CCCC2)cc1 (centres undefined) | -0.52
C=C[C@H](C)[C@@H](O)c1ccc(O)c2ccccc12 | -2.57
COCCOC(=O)N1C(=O)[C@@]2(c3cc(C#CC4=CCCCC4)ccc31)[C@H](C(=O)N1CCc3cc(OC)c(OC)cc3C1)[C@H]1C(=O)O[C@H](c3ccccc3)[C@H](c3ccccc3)N1[C@@H]2c1ccccc1OCCO | -1.37
COC(=O)C1=CC(CCCO)=CC(C2CC2)N(Cc2sc3ccccc3c2Cl)C=C1C(=O)OC (centres undefined) | -2.99
NC(=O)NCC#Cc1ccc2c(c1)[C@]1(C(=O)N2)[C@H](C(=O)N2CCCCCCC2)[C@H]2C(=O)O[C@H](c3ccccc3)[C@H](c3ccccc3)N2[C@@H]1c1ccc(OCCO)cc1 | -0.682
COc1ccccc1CN1C(=O)c2ccccc2[C@@H](C(=O)NCCN2CCOCC2)[C@@H]1c1ccc(CO)cc1 | -0.231
O=c1cccc(C=Cc2ccccc2)o1 | -0.571
C=C[C@@H](COC(C)=O)N(Cc1ccc([N+](=O)[O-])cc1)S(=O)(=O)c1ccc(Br)cc1 | 1.3
CC(C)C(=C=CC[C@@H](O)c1ccccc1OCCO)C[C@@H](O)c1ccccn1 | -0.757
CCCCC=C[C@@H](NC(=O)c1ccc(C(=O)OC)cc1)c1ccccc1 | -2.31
O=c1oc(-c2ccccc2)nc2cc(Br)ccc12 | -1.99
C=CC(COC(C)=O)NS(=O)(=O)c1ccc(Br)cc1 (centres undefined) | 0.101
CS(=O)(=O)CCOC(=O)C1=CC(CCCO)=CC(c2cccs2)N(Cc2cc3c(cc2Br)OCO3)C=C1C(=O)OCCS(C)(=O)=O (centres undefined) | -0.121
CCC[C@@H]1C=C(C(=O)O)[C@H](c2ccc(C)cc2)N1S(=O)(=O)c1ccc(C)cc1 | -0.0213
CC(C)NC(=O)[C@@H]1c2ccccc2C(=O)N(Cc2ccccc2)[C@H]1c1ccc(CO)cc1 | -1.42
Cc1ccc(S[C@]2(C(=O)NCc3ccccc3)CC(=O)N(Cc3ccccc3)[C@@H]2c2ccc(CO)cc2)cc1 | -0.195
COC(=O)c1ccc(C(O)C2C=CC3C(=O)N(C)C(=O)C3N2NC(=O)OC(C)(C)C)o1 (centres undefined) | -0.978
COc1ccc(C(=O)Nc2cccc(CN3C(=O)[C@]4(O[C@H](CC(=O)N5CCC[C@H]5CO)[C@@H]([Si](C)(C)c5ccc(OC)cc5)[C@@H]4C)c4ccccc43)c2)cc1 | -2.71

Structure (SMILES) | z-score
CC(C)Cc1ccc(CN2CC[C@@H](NS(=O)(=O)c3ccccc3)C2)cc1 | -3.18
C=CCC(OC(C)=O)[C@@H]1[C@@H](N(Cc2cccc3ccccc23)C(=O)c2cccc3ccccc23)c2cc(OCCCO)ccc2N1C(=O)c1ccc2ccccc2n1 (some centres undefined) | -0.399
COCCOC(=O)N1C(=O)[C@@]2(c3cc(C#CCNC(N)=O)ccc31)[C@H](c1ccc(OCCO)cc1)N1[C@H](c3ccccc3)[C@H](c3ccccc3)OC(=O)[C@H]1[C@@H]2C(=O)N1CCc2cc(OC)c(OC)cc2C1 | 0.451
O=C1C=CC(=O)[C@@H]2CC(COc3ccccc3)=C3[C@@H](CCc4ccccc4)OB(O)C[C@@H]3[C@H]12 | -3.22
[N-]=[N+]=NCc1ccccc1[C@@H]1OC(c2ccc(OCCCO)cc2)=N[C@]1(Cc1ccccc1N=[N+]=[N-])C(=O)NCc1ccccc1 | -0.466
NCCCCCCNC(=O)[C@H]1C[C@H]2C(=O)NCC(=O)N2[C@H]1c1cccc(OCCO)c1 | -0.0318
CCCCCN1CC=CC23O[C@@H]4/C=C\CCC(C)OC(=O)C4[C@H]2C(=O)N(CCCCCO)[C@@H]3C1=O (some centres undefined) | 0.599
O=C(NCc1ccccc1)[C@]1(CCS(=O)(=O)c2ccccc2)N=C(c2ccc(OCCCO)cc2)O[C@@H]1c1ccccc1 | -0.478
C=CC(=C)C1=CCO[C@@H]1[C@H]1CCCN1S(=O)(=O)c1ccccc1[N+](=O)[O-] | -1.69
COc1ccc(C(=O)Nc2cccc(CN3C(=O)[C@@]4(O[C@@H](CCn5cc(CCO)nn5)[C@H]([Si](C)(C)c5ccc(OC)cc5)[C@H]4C)c4ccccc43)c2)cc1 | -2.88
CCCC[C@H]1OB(O)C[C@H]2C1=C(C)C[C@H]1C(=O)N(Cc3ccccc3)C(=O)[C@H]12 | -0.551
COc1ccc(NN2C(C(O)c3ccc(OC)c(OCc4ccccc4)c3)C=CC3C(=O)N(C4CCCCC4)C(=O)C32)cc1 (centres undefined) | -0.257
COCC(=C=CC[C@H](O)c1ccc(OCCO)cc1)C[C@H](O)c1cc(Cl)cc(Cl)c1O | -2.31
O=C/C=C/c1ccc2c(c1)OCO2 | -0.251
Cc1ccc(S[C@]2(C(=O)NCC(C)C)CC(=O)N(Cc3ccccc3Cl)[C@@H]2c2ccc(CO)cc2)cc1 | -0.226
CN(C)C(=O)[C@]1(CCC(=O)OC(C)(C)C)N=C(c2ccc(OCCCO)cc2)O[C@@H]1c1ccccc1N=[N+]=[N-] | -0.629
[N-]=[N+]=NCc1ccccc1C[C@]1(C(=O)NCCN2CCOCC2)N=C(c2ccc(OCCCO)cc2)O[C@H]1c1ccccc1N=[N+]=[N-] | -1.68
O=C1O[C@H](c2ccccc2)[C@H](c2ccccc2)N2[C@H]1[C@@H](C(=O)Nc1nc3ccccc3s1)[C@]1(C(=O)Nc3ccccc31)[C@H]2c1ccc(O)cc1 | -3.38
